Assay outcomes: PubChem BioAssay, National Center for Advancing Translational Sciences (NCATS)
Pf growth 96h – Primary qHTS for delayed death inhibitors of the malarial parasite plastid, 96 hour incubation | 320,000 tested, 6.9% active | P. falciparum luciferase reporter growth, 96 h | Potency, µM (titrated, usually from 28.7 µM), inactives show at the highest dose activity change, negative = inhibition, hits mostly inhibitors; further: potency means the concentration at half of the fitted maximal effect; on the % scale 0 is the no-effect control and ±100 the full control effect
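96 h incubation, 37 C, 5% CO2, of luciferase-reporter P. falciparum-infected RBCs (2% hematocrit, 0.05% parasitemia final) with test compounds; endpoint luminescence.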
Shiga toxin inh – A qHTS for Small Molecule Inhibitors of Shiga Toxin; 290,000 tested, 9.2% active; Vero cells, Shiga toxin protein synthesis inhibition reporter; inhibition, % at 38.7 µM; AID 2315, 2010; in the data active means inhibition mostly above about 28%, no sharp cut-off; inactive means mostly below about 43%; further: 0% is about no effect
Cycloheximide cs – Cycloheximide Counterscreen for Small Molecule Inhibitors of Shiga Toxin; cell reporter, cycloheximide protein synthesis inhibition counterscreen; 300,000 tested, 12% active; max response, %; in the data active means max response mostly above about 13%, no sharp cut-off; inactive means mostly below about 14%; further: read at 38.3 µM for the half of the compounds with a filed dose; 0% is about no effect
LmPK inh – qHTS Assay for Inhibitors of Leishmania Mexicana Pyruvate Kinase (LmPK); Q27686; 290,000 tested, 0.37% active; purified LmPK, Kinase-Glo ATP luminescence, 1 h; Potency, µM (titrated, usually from 57.5 µM), for inactives: top-dose activity change, negative = inhibition, most hits filed as inhibitors; AID 1721, 2009; further: potency means the concentration at half of the fitted maximal effect; on the % scale 0 is the no-effect control and ±100 the full control effect
Target sequence (Q27686 whole entry, looked up): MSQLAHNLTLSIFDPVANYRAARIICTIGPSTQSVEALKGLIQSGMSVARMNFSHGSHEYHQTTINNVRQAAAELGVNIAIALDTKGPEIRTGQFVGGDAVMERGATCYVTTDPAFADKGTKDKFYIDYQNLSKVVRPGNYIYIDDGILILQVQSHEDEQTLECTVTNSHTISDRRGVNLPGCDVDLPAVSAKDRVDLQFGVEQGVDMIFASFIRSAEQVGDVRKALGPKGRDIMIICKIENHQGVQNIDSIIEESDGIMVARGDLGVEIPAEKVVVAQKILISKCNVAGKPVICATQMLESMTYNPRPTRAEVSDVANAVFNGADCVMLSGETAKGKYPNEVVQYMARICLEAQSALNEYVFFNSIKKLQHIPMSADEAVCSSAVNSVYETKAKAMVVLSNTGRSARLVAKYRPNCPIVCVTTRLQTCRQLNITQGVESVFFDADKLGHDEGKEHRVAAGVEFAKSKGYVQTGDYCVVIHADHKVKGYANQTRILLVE
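qHTS format; LmPK 0.1 nM; substrates PEP 0.5 mM and ADP 0.1 mM. One-hour room-temperature incubation, then coupled luciferase luminescence; 0.5 nM enzyme wells mark activation.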
Pf growth 48h – Primary qHTS for delayed death inhibitors of the malarial parasite plastid, 48 hour incubation; P. falciparum luciferase growth in erythrocytes, 48 h; Potency, µM (doses to about 28.7 µM), inactives show at the highest dose activity change, negative = inhibition, actives largely listed as inhibitors; 310,000 tested, 5.9% active; AID 504832, 2011; further: potency means the concentration at half of the fitted maximal effect; on the % scale 0 is the no-effect control and ±100 the full control effect
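In quantitative HTS format, infected erythrocytes bearing luciferase-reporter parasites were treated for a single generation at 37 C. Luminescence after adding detection reagent served as the growth measure.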
Active calls of the source: *; ? = inconclusive; / = not tested or not shown; ! = not active in a repeat; [ ] = remark or other dose. Compounds with a hit are over-represented: about 22% of the library has one in this group of screens. Unless noted, the call rests on the fitted dose curve; in most records, active means well fitted inhibition curve with a large enough effect; inconclusive means small, poorly fitted or top-dose-only effect, or another doubt; inactive means no such curve, though single readings can be large or run the other way.

SMILES	Pf growth 96h	Shiga toxin inh	Cycloheximide cs	LmPK inh	Pf growth 48h
COc1ccc(NC(=O)COC(=O)CCOc2ccccc2C)cc1Cl	4%	/	/	/	4%
NC(=O)[C@@H]1CC2(CC(c3cccc(NC(=O)[C@@H]4CCC(=O)N4)c3)=NO2)CN1C(=O)Cc1ccc([N+](=O)[O-])cc1 (stereo partly drawn)	31%	-4	-4	5%	33%
c1ccc2c(c1)oc1c(NCCN3CCOCC3)ncnc12	?	-7	-4	3%	32%
Cc1ccc(S(=O)(=O)Nc2cc(=O)[nH]c(SCC(=O)Nc3ccccc3Cl)n2)cc1	23%[5.75 µM]	-6	-6	3%	-7%
O=C(CNC(=S)N(Cc1ccccc1)Cc1cccs1)NCc1ccc(F)cc1	?	20	-1	9%	?
C=C(C)C1(O)OC(=O)C=C1OC (stereo not drawn)	?	14	8.5*	2%	?
Cc1ccc(-c2c(C(=O)N(C)Cc3ccccc3)oc(=O)c3ccccc23)cc1	4.7µM*	7	4	-1%	?
CC(OC(=O)Cc1cccc(C(F)(F)F)c1)C(=O)Nc1ccc(Cl)cn1 (stereo not drawn)	38%	-6	9	-3%	10%
O=C(Cn1nc(-c2ccccc2)ccc1=O)Nc1ccc(N2CCN(C(=O)c3cccs3)CC2)cc1	?	-9	0	-6%	8%
Oc1c(Br)cc(Br)cc1C=NCc1ccc(F)cc1	44%	2	6	?	?
Cc1sc(NC(=O)c2ccco2)c(C(c2cccnc2)N2CCCC2)c1C (stereo not drawn)	10µM*	15	18	-2%	12µM*
O=C(NCCN1CCC(Cc2ccccc2)CC1)C1CCN(S(=O)(=O)N2CCC3(CC2)OCCO3)CC1	-125%	-6	-2	7%	?
CCCOc1ccc(N2CC(C(=O)NCCc3ccc(OC)c(OC)c3)CC2=O)cc1 (stereo not drawn)	-7%	-3	1	3%	-9%
Cc1ccc(C(=O)NC(=S)Nc2cccc3c(C)cc(C)nc23)cc1	12µM*	19	11	-1%	?
O=C(Nc1ccc(Cl)cc1)N1CCC(CO)(Cc2ccccc2)CC1	2.6µM*	5	-2	8%	-9%
Cc1csc(NC(=O)CCc2c(C)nc3cc(-c4ccc(Cl)cc4)nn3c2C)n1	15µM*	13	1	-4%	?
Clc1ccc2c(N/N=C/c3ccccc3Br)ccnc2c1	0.52µM*	11	-3	-3%	0.66µM*
O=C(Cn1ncc2c1-c1ccccc1OC2)N(Cc1ccco1)C1CCCCC1	?	-9	-3	-1%	/
COC(OC)c1ccnc(-c2ccc(OC(=O)c3cccs3)cc2)n1	127%	61*	26*	-3%	46%
Cc1cc(=O)oc2cc(NC(=O)c3ccc(OC(F)F)cc3)ccc12	56%	43*	21*	-2%	56%
CCCOC(=O)c1ccc(NC(=O)c2ccc(Br)o2)cc1	?	52*	56*	-4%	?
O=C(CSc1ccc2c(c1)OCCO2)Nc1ccc(Br)cc1	69%	-32	-1	3%	38%
O=C(Nc1ccc(Cl)cc1)C1C2C=CC3(O2)C1C(=O)N(CCN1CCCCC1)C3C(=O)NC1CCCCC1 (stereo not drawn)	?	20	-4	-5%	?
CCOc1ccc(S(=O)(=O)N2CCC(C(=O)NCc3ccccc3CN3CCCC3)CC2)cc1	13µM*	/	/	/	9.3µM*
COc1cc(C(=O)Nc2nnc(SCC(=O)NCC3CCCO3)s2)cc(OC)c1OC (stereo not drawn)	?	24	2	-6%	-11%
SMILES	Pf growth 96h	Shiga toxin inh	Cycloheximide cs	LmPK inh	Pf growth 48h
COc1ccc(CCNC(=S)N2CCC(C(N)=O)CC2)cc1	47%	-4	-1	-3%	2%
O=C(NC(c1ccccc1)c1cc(Cl)c2cccnc2c1O)c1cccnc1 (stereo not drawn)	9%	-2	-1	0%	0.66µM*
Cc1cc(=O)[nH]c2ccccc12	51%	-6	-3	-2%	20%
C=C1CCN([C@H](C(=O)NCc2ccc(Cl)cc2)C(C)C)S(=O)(=O)c2ccccc21	?	-6	-7	3%	48%
CN1C(c2ccccc2)CCOS1(=O)=O (stereo not drawn)	3%	-5	0	0%	28%
N/C(=N\OC(=O)c1ccc(Cl)cc1Cl)c1cccnc1	4.7µM*	91*	35*	?	-36%
CCCCC(=O)Nc1ccc(C(=O)c2ccccc2)cc1	32%	49*	35*	-6%	26%
COc1cc(Cn2c(N)c(C#N)c3nc4ccccc4nc32)cc(OC)c1	2.3µM*	-22	-2	1%	?
